BH1578 lux ind = induces V. cholerae light production without autoinducers; V. cholerae BH1578 lux reporter, luminescence, 6 h; activation, % at 18.7 µM; hit rate 0.16% among 350,000; AID 588436; in the data active means activation mostly above about 9.7%, no sharp cut-off; inconclusive means no clear call, values can overlap the other calls; inactive means mostly below about 3.7%
3CLpro inhibitor = SARS-CoV 3CLpro protease inhibition | P0C6X7 | recombinant SARS-CoV 3CLpro, quenched FRET peptide cleavage | inhibition, % at 6 µM | hit rate 0.14% among 290,000; in the data active means inhibition above about 12%
DUSP3 inh = inhibitors of human VHR1 phosphatase (DUSP3) | P51452 | inhibition, % at 13.3 µM | recombinant VHR phosphatase, pNPP absorbance | hit rate 0.52% among 290,000; in the data active means inhibition above about 50%
Target sequence (P51452 whole entry, looked up): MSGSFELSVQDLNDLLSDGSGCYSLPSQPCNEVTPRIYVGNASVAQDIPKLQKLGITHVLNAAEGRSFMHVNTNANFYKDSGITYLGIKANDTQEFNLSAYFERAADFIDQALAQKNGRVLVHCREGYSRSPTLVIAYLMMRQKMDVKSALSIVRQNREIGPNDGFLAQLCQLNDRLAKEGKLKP
MazEF act = MazEF (E. coli) toxin RNase activation; P0AE70; FAM/BHQ RNA-DNA oligo cleavage fluorescence, 5 h; activation, % at 20 µM; hit rate 0.32% among 350,000; AID 504720; in the data active means activation above about 50%
Target sequence (P0AE70 whole entry, looked up): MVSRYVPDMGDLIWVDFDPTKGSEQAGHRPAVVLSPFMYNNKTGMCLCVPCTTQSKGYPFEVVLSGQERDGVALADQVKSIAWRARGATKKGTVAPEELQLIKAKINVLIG
PfHsp40 rescue = rescue of PfHsp40-mediated yeast toxicity | S. cerevisiae expressing PfHsp40, growth rescue, ATP luminescence | growth rescue, % at 12.5 µM | hit rate 0.68% among 340,000; in the data active means growth rescue above about 28%, passing the limit was not always enough; inconclusive means no clear call, values can overlap the other calls;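 further: yeast W303a lacking pdr1 and pdr3 grown in galactose medium; growth measured after three days at 30 °C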
BJeLR viability = kills HRASV12-expressing BJeLR cells; BJeLR (HRASV12) viability, CellTiter-Glo ATP luminescence, 48 h; inhibition, % (no concentration beside the values); hit rate 0.17% among 300,000; AID 1554; in the data active means inhibition above about 50%; inconclusive means no clear call, values can overlap the other calls
Numbers stand for hits; n = inactive; u = inconclusive; x = no result shown. Hits are enriched below; roughly 1.7% of the tested compounds scored in any of these assays.

SMILES | BH1578 lux ind | 3CLpro inhibitor | DUSP3 inh | MazEF act | PfHsp40 rescue | BJeLR viability
Cn1c(O)c(N=NC(=O)CNC(=O)c2ccccc2)c2ccccc21 | n | n | 53 | n | n | n
OCCC#Cc1c(-c2ccsc2)sc2ccccc12 | n | n | n | n | 56 | n
CN(C)S(=O)(=O)Oc1cccc(C(=O)Nc2ccc(Cl)c(Cl)c2)c1 | n | n | n | n | 233.3 | n
Cc1ccc(/C=N/Nc2ccc3c(C(F)(F)F)cc(C(F)(F)F)nc3n2)cc1 | n | n | n | 285 | n | n
CCN(CC)CCCC(C)NC(=O)c1c(NC(=O)c2ccccc2)sc2c1CCCC2 (configuration not stated) | n | n | 54 | n | n | n
COc1ccc(OCCNc2cc(Cl)ccc2[N+](=O)[O-])cc1 | n | n | n | 147.1 | n | n
CC(C)=CCc1c(O)ccc2c1OC(c1ccc(O)c(O)c1)CC2=O (configuration not stated) | n | n | n | 86.5 | n | n
Oc1cccc2ccc(Nc3ccccn3)nc12 | n | n | n | n | 240 | n
O=C(O)c1cc[c]([Hg][Cl])cc1 | n | x | x | n | 575.3 | x
CCOC(=O)C1CCc2c(ccc3ccccc23)N1CCC#N (configuration not stated) | n | x | x | n | x | x
COc1ccc(OCc2cccc(C(=O)O)c2)cc1 | n | x | n | n | n | n
CCOC(=O)c1sc(N)nc1-c1ccccc1 | n | n | n | n | 94.4 | n
O=C1CC2(CCCC2)C(=O)N1c1ccc(S(=O)(=O)NCC2CC2)cc1Cl | n | n | n | n | n | n
COc1ccc(OCC(=O)NC2CCCCCCC2)cc1 | n | n | 56 | n | n | n
S=C(Nc1ccc(Cl)cc1)Nc1cccc2cnccc12 | n | n | n | n | 105 | n
COc1cc(C(=O)OCCCOC(=O)c2cc(OC)c(OC)c(OC)c2)cc(OC)c1OC | n | n | n | n | n | n
O=C1CC(c2ccc(O)c(O)c2)Oc2c1ccc(O)c2O (configuration not stated) | n | x | n | 52.7 | n | x
Cc1ccc(O)c(Nc2nc(-c3ccccc3)nc3ccccc23)c1 | n | n | n | n | n | n
O=[N+]([O-])c1cccc(N/N=C/c2cccc(O)c2O)c1 | n | n | n | n | n | n
COc1cccc(-n2c(SCc3ccccn3)nc3c(c2=O)SCC3)c1 | n | n | n | n | 62 | n
O=S(=O)(c1ccc(Br)cc1)N1CCCc2ccccc21 | n | n | n | n | n | n
Cn1c(O)c(N=NC(=O)CNC(=O)c2ccccc2)c2cc(Br)ccc21 | n | n | n | n | n | n
O=C1CC(c2ccc(O)c(O)c2)Oc2cc(O)cc(O)c21 (configuration not stated) | n | x | n | n | n | n
COC(=O)c1cccc2c1-c1ccccc1/C2=N\NC(N)=O | n | n | x | n | n | n
COc1ccc(-c2nc(CS(=O)CC(=O)NCCCN3CCOCC3)c(C)o2)cc1OC (configuration not stated) | n | n | 57 | n | n | n
SMILES | BH1578 lux ind | 3CLpro inhibitor | DUSP3 inh | MazEF act | PfHsp40 rescue | BJeLR viability
Cn1cccc1/C=C1\Cc2ccccc2C1=O | n | n | n | n | n | n
Cc1ccc(C(=O)NC2CCSC2=O)cc1 (configuration not stated) | n | n | n | n | n | n
O=Nc1c(O)n(Cc2cccc(Cl)c2)c2ccccc12 | 30 | n | n | n | n | n
COc1ccc(CNC(=O)C(C#N)c2nc3ccccc3nc2N2CCN(C)CC2)cc1 (configuration not stated) | n | n | n | n | n | n
O=C(N/N=C/c1c(O)ccc2ccccc12)c1ccc(Br)o1 | n | n | 57.1 | n | n | n
Cc1cccc(C)c1NC(=O)C1c2cccc[n+]2CC(=O)N1Cc1ccc2c(c1)OCO2 (configuration not stated) | n | n | n | n | n | n
O=C(/C=C/c1ccc(S(=O)(=O)N2CCOCC2)cc1)NC(=S)Nc1ccc(N2CCOCC2)cc1 | n | n | n | n | 46 | n
CC(=O)NCCc1c(C)n(Cc2ccccc2)c2ccccc12 | n | n | n | n | 63.8 | n
Cc1cc(NC(=O)Nc2cccc(Cl)c2)n(-c2ccccn2)n1 | n | n | n | n | 100.7 | n
Cc1c(/C=N/NC(N)=O)c2ccccn2c1C(=O)c1ccc(F)cc1 | n | n | n | n | n | n
c1ccc(Nc2ccccc2Nc2ccccn2)nc1 | n | n | n | n | n | n
O=C(/C=C/c1cccc2ccccc12)c1ccncc1 | n | n | n | n | n | 71
O=C(COC(=O)c1cnc(Cl)c(Cl)c1)NCCC1=CCCCC1 | n | n | n | n | 30 | n
O=C(/C=C/c1cccc(Cl)c1)Nc1ncccn1 | n | n | n | n | n | n
CCn1c(NN=O)nc2ccccc21 | n | n | n | n | 140.2 | n
CN(CC(=O)NCc1ccco1)CC(=O)Nc1c(Cl)cccc1Cl | n | x | x | n | n | x
CCCCN1CC(=O)N2[C@H]3c4cc(C)ccc4OC[C@@H]3[C@H](c3ccccc3)[C@]2(C)C1=O | n | x | x | 87.0 | n | x
O=c1c2ccccc2nc(-c2ccc(Cl)c(Cl)c2)n1O | n | n | n | n | n | n
O=[N+]([O-])c1ccc(/C=N/Nc2ccccn2)cc1 | n | n | 58.2 | n | n | n
C=CCNc1nc2cc(-c3cccc(Cl)c3)sc2c(=O)n1C | n | x | x | x | x | x
CCN1CCN(C(=O)COc2ccc(S(=O)(=O)N3CCOCC3)cc2C)CC1 | n | n | 54 | n | n | n
CC(=NO)c1ccc2c(c1)C(=NO)c1ccccc1-2 | n | x | x | n | n | x
COc1ccc(C(=O)N(C)C2CCN(C)CC2)cc1S(=O)(=O)Nc1cc(Cl)ccc1Cl | x | n | 52 | n | x | n
Nc1c(C(=O)c2cccs2)oc2ccccc12 | n | n | n | n | n | n
COc1ccc(/C=N/Nc2ccc([N+](=O)[O-])cc2)cc1O | n | n | x | n | 41.5 | n
SMILES | BH1578 lux ind | 3CLpro inhibitor | DUSP3 inh | MazEF act | PfHsp40 rescue | BJeLR viability
Cc1[nH]c2ccc(OC(F)(F)F)cc2c1CCNCc1cccc([N+](=O)[O-])c1 | n | n | n | n | n | n
CCNC(=O)C1(C)CCN(C(=O)c2cccs2)C1 (configuration not stated) | n | x | x | x | x | x
COc1ccc(-c2coc3c(C(=O)NCC4CCOCC4)cccc23)c(C)c1 | n | x | x | x | x | x
CC(=O)Oc1ccc2ccccc2c1C(NC(=O)Cc1ccccc1)c1ccc(Cl)cc1 (configuration not stated) | n | n | n | n | 40.4 | n
Cc1cc(C)c(C)c(OCCCOc2cccc3cccnc23)c1 | n | n | n | n | 92.7 | n
CCOc1ccc(OCc2cccc(C(=O)O)c2)cc1 | n | x | n | n | n | 55
NNc1ccc([N+](=O)[O-])c2[nH][nH]c(=O)c12 | n | x | x | n | x | x
CCc1cccc(NC(=O)COC(=O)c2cc([N+](=O)[O-])ccc2N2CCOCC2)c1 | n | x | x | n | x | n
O=C1c2ccccc2C(=O)N1CCCn1c2ccc(Cl)cc2c2nc3ccccc3nc21 | n | x | x | n | n | x
